# From PubChem
# Only some compounds are listed: those with a hit (about 1.2% of all), similar ones and a draw of the others.
# KCNH2 3.1 block: blocks the human KCNH2 3.1 channel isoform; U2OS KCNH2 3.1, thallium flux FluxOr; active compounds read low; activity change, % (tested at about 1.8 µM); 340,000 compounds, 0.95% hits; AID 720553;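 active means maximum activity change below -70%; inconclusive means maximum activity change from -70% to -50%; inactive means maximum activity change above -50%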;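 further: thallium influx rate constant from kinetic fluorescence after stimulation buffer; on the % scale 0 is the no-effect control and ±100 the full control effect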
#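 FluxOr-based Tl+ influx in U2OS cells transduced with KCNH2 3.1 virus; rate constants normalized to DMSO controls.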
# PTAP TSG101 blk: blocks PTAP/TSG101 interaction to inhibit HIV-1 budding. Q99816. Fluorescence polarization, FITC-PTAP peptide / Tsg101 binding. Potency, µM (series often up to 115 µM), for inactives: at the top dose activity change, negative = inhibition, usual class: inhibitors. 340,000 tested, under 10 active; active means well fitted inhibition curve with a large enough effect in the main read-out, with a control signal flat, not every such curve was filed as active; inconclusive means small, poorly fitted or top-dose-only effect, or effect the other way, or a change in a side signal; inactive means no such curve, though single readings can be large or run the other way; further: potency means the concentration at half of the fitted maximal effect; % of control where 0% means no effect
#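 Fluorescence anisotropy tracks displacement of a FITC-tagged PTAP peptide (50 nM) from the Tsg101 binding domain (10 uM), following a 20 min room-temperature incubation at pH 7.5.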
# KCNH2 WT inh: blocks the wildtype human KCNH2 potassium channel. Q12809. U2OS, BacMam KCNH2, thallium flux FluxOr; active compounds read low. activity change, % at 1.84 µM. 340,000 compounds, 0.37% hits;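 active means maximum activity change below -70%; inconclusive means maximum activity change between -70% and -50%; inactive means maximum activity change above -50%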; further: on the % scale 0 is the no-effect control and ±100 the full control effect
# Target sequence (Q12809 whole entry, looked up): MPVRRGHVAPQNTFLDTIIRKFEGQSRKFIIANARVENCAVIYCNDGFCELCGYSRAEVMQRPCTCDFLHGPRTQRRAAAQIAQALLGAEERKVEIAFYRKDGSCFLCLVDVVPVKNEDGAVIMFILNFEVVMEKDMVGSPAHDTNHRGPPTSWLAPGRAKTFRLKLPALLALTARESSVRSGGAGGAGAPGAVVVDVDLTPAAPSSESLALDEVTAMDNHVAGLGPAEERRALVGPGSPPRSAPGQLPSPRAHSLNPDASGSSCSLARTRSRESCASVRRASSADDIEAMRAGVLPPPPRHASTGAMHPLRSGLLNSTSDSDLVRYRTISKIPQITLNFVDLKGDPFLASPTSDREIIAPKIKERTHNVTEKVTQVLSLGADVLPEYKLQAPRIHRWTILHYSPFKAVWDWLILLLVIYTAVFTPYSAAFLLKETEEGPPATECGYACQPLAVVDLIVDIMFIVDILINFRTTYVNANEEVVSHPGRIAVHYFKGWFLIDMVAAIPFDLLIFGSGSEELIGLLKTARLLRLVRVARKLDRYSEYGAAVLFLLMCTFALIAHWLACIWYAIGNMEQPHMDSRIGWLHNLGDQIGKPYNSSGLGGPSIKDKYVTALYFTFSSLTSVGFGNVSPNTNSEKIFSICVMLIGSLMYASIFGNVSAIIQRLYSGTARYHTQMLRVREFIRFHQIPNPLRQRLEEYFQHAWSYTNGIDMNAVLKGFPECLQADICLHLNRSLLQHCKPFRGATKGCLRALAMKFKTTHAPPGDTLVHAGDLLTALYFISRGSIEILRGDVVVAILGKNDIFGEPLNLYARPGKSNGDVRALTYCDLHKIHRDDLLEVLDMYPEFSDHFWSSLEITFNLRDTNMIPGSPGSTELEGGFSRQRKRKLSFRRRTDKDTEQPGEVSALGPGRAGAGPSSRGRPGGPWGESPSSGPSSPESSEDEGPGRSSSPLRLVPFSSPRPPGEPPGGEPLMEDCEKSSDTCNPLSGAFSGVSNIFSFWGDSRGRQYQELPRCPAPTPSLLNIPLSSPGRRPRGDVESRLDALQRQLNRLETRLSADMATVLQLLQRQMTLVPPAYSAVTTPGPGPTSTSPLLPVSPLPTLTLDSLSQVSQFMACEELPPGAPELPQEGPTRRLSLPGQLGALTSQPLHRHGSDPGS
#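 U2OS cells were transduced with wild-type KCNH2 virus (2.03 x 10^8 / mL) for 4 h at room temperature, then cultured overnight at 37 C. Thallium flux was read with FluxOr dye. Rate constants were normalized to DMSO controls.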
# Tb PFK inh: T. brucei PFK enzyme inhibition; 330,000 compounds, 0.17% hits; T. brucei PFK, ADP-Glo luminescence; Potency, µM (highest dose often 57.5 µM), inactives show at the top dose activity, negative = inhibition, most hits filed as inhibitors; O15648; active means well fitted inhibition curve with a large enough effect; inconclusive means small, poorly fitted or top-dose-only effect, or effect the other way;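 further: potency means the concentration at half of the fitted maximal effect; 0% = uninhibited 1x PFK enzyme wells and -100% = no-enzyme wells; nearly all actives have a fitted effect of over 60% in size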
#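 Compounds were pin-transferred as a titration series up to 57 uM into substrate buffer (0.5 mM F6P, 0.1 mM ATP, pH 8.0), then 1.25 nM PFK was added and reactions ran 45 min before ADP-Glo detection.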
# Active calls of the source: *; ? = inconclusive; nt = no result shown; [ ] = remark or other dose.
SMILES,KCNH2 3.1 block,PTAP TSG101 blk,KCNH2 WT inh,Tb PFK inh
Cc1cc(=O)c(C(=O)O)c(C)n1-c1ccccc1,-6,-1%,-4,nt
Cc1sc2ncnc(N3CCN(CCOc4ccc(Cl)cc4)CC3)c2c1C,-79*,-7%,-21,-2%
COc1ccc(N2CCN(CCNC(=O)Nc3ccc(Cl)cc3)CC2)cc1,-70*,2%,12,-3%
COC(=O)c1c(C(=O)OC)c(-c2ccc(OC)cc2)n2c1CS(=O)(=O)C2,3,-6%,-2,19%
CC(CCN1C(Nc2ccccc2)=NC[C@@H]1Cc1ccccc1)c1ccccc1 (stereo partly drawn),-82*,-1%,-2,3%
O=C(CSc1n[nH]c(=O)n1-c1ccccc1)N1CCOCC1,5,-2%,4,-7%
CN1C(=O)c2ccc(S(=O)(=O)c3ccc(C(=O)O)cc3)cc2C1=O,-11,-5%,5,-3%
CCOC(=O)N1CCN(Cc2nc(N)nc(Nc3ccc(Cl)cc3)n2)CC1,-100*,1%,6,0%
Cc1cnn(-c2cc(N/N=C/c3ccccc3Cl)ncn2)c1,-7,-1%,-247*,-1%
O=S1(=O)CCN(C2CCCC2)CC1,3,nt,13,nt
Nc1nc(CN2CCCCCC2)nc(Nc2ccc(F)cc2)n1,-73*,-3%,28,6%
COc1ccc(N2CCN(C(=O)c3ccc(COc4ccc([N+](=O)[O-])cc4)o3)CC2)cc1,-21,-5%,5,0%
O=C1c2ccccc2C(=O)c2c(/C=C/N3CCCCC3)ccnc21,9,-8%,6,nt
COc1ccc(/C=N/n2c(SC)nnc(C(C)(C)C)c2=O)cc1,0,1%,-3,-3%
CCCCCC(=O)N1C[C@@H](n2cc(-c3ccc(F)cc3)nn2)[C@H](O)C[C@@H]1c1ccc(OC)cc1,5,nt,4,nt
CC(=O)c1cccc(CN2CCC(C(=O)Nc3ccc(-c4cccc(C)c4)cc3)CC2)c1,-101*,-1%,-13,-1%
N#Cc1c(N2CCN(C(=O)c3ccccc3)CC2)nc(-c2ccccc2)c2c1CCCC2,-9,-4%,0,0%
Cc1ccc(OC[C@H](O)[C@H](C)NC(C)C)c2c1CCC2,-12,4%,7,-9%
O=C(Nc1ccccc1Cl)c1cccc(NS(=O)(=O)c2ccccc2)c1,nt,nt,nt,0%
CCOCCCNC(=O)CN1C(=O)CSc2ccccc21,-72*,-5%,0,-4%
CCN(CC)C1=N/C(=C\c2ccco2)C(=O)N1c1ccccc1,2,0%,-82*,0%
Fc1cccc(Cl)c1Cn1nnc(-c2ccc(N3CCOCC3)cc2)n1,-5,-4%,-5,1%
CCC(Oc1ccccc1)C(=O)N1CCC(C(N)=O)CC1 (stereo not drawn),-2,-3%,-109*,-5%
CC(C)(C)NS(=O)(=O)c1ccc(C(=O)Nc2ccc3c(c2)OCO3)cc1,4,0%,-8,2%
CC(=O)NC(=S)Nc1ccc(N2CCOCC2)c(S(=O)(=O)Nc2cc(Cl)ccc2Cl)c1,-82*,-3%,?,1%
SMILES,KCNH2 3.1 block,PTAP TSG101 blk,KCNH2 WT inh,Tb PFK inh
CCc1sc(C(=O)N(CCOC)c2c(N)n(Cc3ccccc3)c(=O)[nH]c2=O)cc1C,9,nt,-3,nt
CC1=C(C(=O)N(C(C)C)C(C)C)CC(CC(=O)NCc2cccs2)C(=O)N1Cc1ccccc1 (stereo not drawn),-5,nt,-9,nt
COc1ccc(S(=O)(=O)N2CCC(C(=O)N[C@@H](C)C(=O)NC3CC3)CC2)cc1,2,-4%,1,-4%
CCC(C(=O)OCC(=O)NCc1ccc2c(c1)OCO2)c1ccccc1 (stereo not drawn),8,-3%,-3,-2%
CC(=O)c1cn(N(C)c2ncc(C(F)(F)F)cc2Cl)c(=O)[nH]c1=O,4,0%,3,-2%
Cc1ccc(S(=O)(=O)N2CCCN(C(C)c3nc4ccccc4c(=O)[nH]3)CC2)cc1 (stereo not drawn),-1,1%,-280*,9%
Cc1cnc(NC(=O)c2cc3ccccc3o2)s1,12,-6%,-3,-3%
COCCCN1CCN(C2Cc3ccccc3Sc3ccc(Cl)cc32)CC1 (stereo not drawn),-86*,-4%,?,5%
CCOC(=O)c1c(C)nc2sccn12,-95*,-8%,12,1%
CCCn1c(SCC(=O)N2CCN(c3ccccc3)CC2)nc2ccccc2c1=O,2,-5%,1,-6%
CCOC(=O)C1CCCN(CC(O)COC(c2ccccc2)c2ccccc2)C1 (stereo not drawn),-96*,2%,-77*,0%
CCCCCC(O)(CCN1CCCCC1)c1ccc(OCC)cc1 (stereo not drawn),-114*,0%,-99*,-5%
O=C(CN1CCC(C(O)(c2ccccc2)c2ccccc2)CC1)Nc1cc(Cl)ccc1Cl,-2,-4%,11,5%
CCOC(=O)c1ccccc1NC(=O)CSc1nnc(Cc2cccn2C)n1-c1ccc(F)cc1,-11,-4%,-87*,-4%
COc1ccccc1C(=O)Nc1ccnn1C1CCN(CC2CC=CCC2)CC1 (stereo not drawn),-80*,-3%,24,-5%
COc1ccc(C)cc1N(CC(=O)NC1CCCC1)C(=O)Cn1nnc(-c2ccc(C)o2)n1,-101*,-12%,1,2%
CCCN(C(=O)C(=O)Nc1ccc2nc3n(c(=O)c2c1)CCCCC3)c1ccc(OCC)cc1,3,-2%,4,9%
NS(=O)(=O)c1ccc(CCNC(=O)CCS(=O)(=O)c2ccc(Br)cc2)cc1,11,-9%,-3,15µM*
Cc1ccc(OCC(=O)Nc2ccc3c(c2)nc(CCN2CCCCC2)n3C)cc1,?,1%,27,0%
NS(=O)(=O)c1ccc(CCNCc2ccccc2OCc2ccc(Cl)cc2)cc1,-71*,0%,0,1%
CCN(Cc1ccccc1)C1CCN(Cc2ccc(SC)cc2)CC1,-11,0%,56,3%
Cc1nn(CC(=O)NCCCN2CCN(Cc3ccccc3)CC2)c(=O)c2cc(-c3ccccc3)nn12,-49,0%,31,1%
COc1ccc([C@H]2C[C@H](n3cc(-c4ccc(F)cc4)nn3)[C@@H](O)CN2C(=O)C2CCCCC2)cc1,-10,nt,-4,nt
CCOc1ccccc1C=NNC(=O)C1CC1,20,-4%,0,nt
CCN1C(=O)CC(Sc2ccccc2C(=O)O)C1=O (stereo not drawn),-104*,0%,-19,2%
O=C(NCCc1ccc(F)cc1)C(=O)NCC1CCCN1S(=O)(=O)c1cccs1 (stereo not drawn),0,-16%,3,0%
CCN(CC)CCCN(C(=O)c1ccco1)c1nc(-c2ccc(C)cc2)cs1,-94*,-8%,-47,-1%
CNc1ncnc2c1ncn2-c1ccccc1,-40,-1%,12,nt
CCOC(=O)C1CCN(C(=O)c2ccc3c(=O)n4nc(Nc5ccccc5OC)sc4nc3c2)CC1,-75*,nt,-3,nt
